A selection: hits, their analogues and other compounds. The true share with any hit is near 2.9%.
KDM5B inhibitor = Primary screen for KDM5B Histone Demethylases FDH-coupled qHTS. Potency, µM (titrated, usually from 57.7 µM), usual class: inhibitors. Lysine-specific demethylase 5B (Homo sapiens), Q9UGL1. hit rate 2.6% among 220,000. AID 1347165, 2019. KDM5B demethylase, FDH-coupled NADH fluorescence (FDH is formaldehyde dehydrogenase); also: potency is read from the fitted curve at half-maximal effect; 0% is about no effect; nearly all actives have a fitted effect of over 70% in size
Target sequence (Q9UGL1 whole entry, looked up): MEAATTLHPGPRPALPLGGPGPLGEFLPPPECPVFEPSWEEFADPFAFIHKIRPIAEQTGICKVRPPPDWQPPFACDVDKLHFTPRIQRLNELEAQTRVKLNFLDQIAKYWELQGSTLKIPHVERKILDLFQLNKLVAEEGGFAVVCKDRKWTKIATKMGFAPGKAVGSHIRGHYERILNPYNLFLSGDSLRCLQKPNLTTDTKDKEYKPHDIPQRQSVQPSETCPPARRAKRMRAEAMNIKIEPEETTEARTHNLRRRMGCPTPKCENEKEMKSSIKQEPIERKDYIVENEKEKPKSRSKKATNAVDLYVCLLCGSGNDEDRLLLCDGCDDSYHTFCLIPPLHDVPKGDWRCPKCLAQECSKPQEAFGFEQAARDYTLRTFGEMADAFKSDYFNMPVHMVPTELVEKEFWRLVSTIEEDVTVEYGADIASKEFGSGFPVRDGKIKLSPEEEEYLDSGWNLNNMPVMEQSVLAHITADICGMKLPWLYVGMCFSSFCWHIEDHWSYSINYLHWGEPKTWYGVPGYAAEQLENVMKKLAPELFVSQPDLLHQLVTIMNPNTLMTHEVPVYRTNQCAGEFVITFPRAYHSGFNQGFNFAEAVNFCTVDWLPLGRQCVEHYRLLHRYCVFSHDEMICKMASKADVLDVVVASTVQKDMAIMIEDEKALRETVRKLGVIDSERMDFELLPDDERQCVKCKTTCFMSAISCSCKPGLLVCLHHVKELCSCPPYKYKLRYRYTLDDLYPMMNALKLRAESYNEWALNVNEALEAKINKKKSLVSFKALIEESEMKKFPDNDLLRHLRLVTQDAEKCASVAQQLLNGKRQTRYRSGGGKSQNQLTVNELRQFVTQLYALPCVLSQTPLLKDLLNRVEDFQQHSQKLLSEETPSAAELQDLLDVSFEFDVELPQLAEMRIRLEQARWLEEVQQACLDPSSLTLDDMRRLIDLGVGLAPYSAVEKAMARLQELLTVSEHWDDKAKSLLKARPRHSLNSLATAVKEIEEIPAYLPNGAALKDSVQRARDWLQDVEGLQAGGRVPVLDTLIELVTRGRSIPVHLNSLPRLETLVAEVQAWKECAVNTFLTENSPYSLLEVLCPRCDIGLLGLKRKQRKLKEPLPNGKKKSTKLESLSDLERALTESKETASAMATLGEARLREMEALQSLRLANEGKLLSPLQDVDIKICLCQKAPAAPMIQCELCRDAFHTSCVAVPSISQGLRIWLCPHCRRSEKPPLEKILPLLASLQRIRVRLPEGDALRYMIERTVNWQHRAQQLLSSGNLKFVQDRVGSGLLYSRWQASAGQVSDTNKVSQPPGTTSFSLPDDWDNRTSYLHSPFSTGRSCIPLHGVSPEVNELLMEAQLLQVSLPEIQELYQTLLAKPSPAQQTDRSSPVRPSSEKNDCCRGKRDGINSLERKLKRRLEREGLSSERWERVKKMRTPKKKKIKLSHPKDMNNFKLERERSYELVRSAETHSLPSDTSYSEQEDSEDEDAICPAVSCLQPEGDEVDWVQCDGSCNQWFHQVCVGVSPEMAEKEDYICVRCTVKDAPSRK
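Measured: NADH fluorescence change, 30 min, RT. System: KDM5BΔAP 200 nM final, H3K4me3 peptide, α-KG, Fe(II), ascorbate, NAD⁺ plus FDH, pH 7.5 HEPES. Compounds: titrated, 10 min pre-incubation with enzyme.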
SNCA viab count = GF-AFC viability counterscreen for inhibitors of alpha-synuclein gene (SNCA) expression | HEK-293-SNCA-luc viability, GF-AFC fluorescence, 24 h | Potency, µM (doses to about 57.1 µM), inactives show top-dose activity change, negative = cytotoxicity, most hits filed as cytotoxic | hit rate 0.12% among 150,000 | AID 1671193, 2021;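 also: potency is read from the fitted curve at half-maximal effect; 0% = DMSO-treated cells and -100% = medium-only wells without cells; nearly all actives have a fitted effect of over 30% in size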
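Cytotoxicity counterscreen: after 24 h compound treatment of genome-edited SNCA-luciferase HEK-293 cells, live-cell protease substrate GF-AFC read by fluorescence after 30 min; activity scaled between DMSO (0%) and medium-only (-100%), curves Hill-fitted.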
IP6K1 inhibitor = Primary qHTS assay for small molecule inhibitors of Inositol hexaphosphate kinase 1 (IP6K1); Inositol hexakisphosphate kinase 1 (Homo sapiens), Q92551; IP6K1 kinase, ADP-Glo luminescence, 2 h; hits give low values; activity change, % (series mostly up to about 58 µM); hit rate 0.81% among 140,000; AID 1645851, 2021; in the data active = activity change below about -25%; also: % is scaled to controls: 0 for no effect and ±100 for the full control effect
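ADP-Glo luminescence measures ADP made by human IP6K1 during a 2 h RT reaction with ATP/IP6 (mix at 1.3 mM/130 uM); top library doses 57.5 and 19.1 uM final.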
SNCA expr inhib = Primary qHTS assay for inhibitors of alpha-synuclein gene (SNCA) expression; HEK-293 SNCA-luciferase knock-in, luminescence, 24 h; Potency, µM (top dose mostly 57.2 µM), for inactives: at the top dose activity change, negative = inhibition, hits mostly inhibitors; hit rate 0.17% among 140,000; AID 1671194, 2021;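 also: potency is read from the fitted curve at half-maximal effect; plate controls were DMSO cells for no effect and cell-free wells for full effect; nearly all actives have a fitted effect of over 45% in size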
* = called active by the depositor; [ ] = another dose, or the depositor's remark. Unless noted, calls follow the shape of the dose curve; as a rule, active = well fitted curve in the direction sought with a large enough effect; inconclusive = small, poorly fitted or top-dose-only effect, or another doubt; inactive = no such curve, though single readings can be large; an effect the other way counts as inactive or inconclusive.

COc1ccc(Cl)cc1-c1ccc2c(c1)C(=O)N1CCN(C(=O)c3cccs3)C[C@@H]1C(=O)N2 was read as KDM5B inhibitor 28.2µM*, SNCA viab count -5.7%, IP6K1 inhibitor 21.0 and SNCA expr inhib -18.1%.
For COc1ccc(-c2cc3c(nc2OC)nc(CC2CC2)n3C)cc1 the results were KDM5B inhibitor 35.5µM*, SNCA viab count -10.7%[87.6 µM], IP6K1 inhibitor 7.6 and SNCA expr inhib 82.2%[87.6 µM].
Screening C=CCNC(=O)C(NC(=O)c1cccc(OC)c1)C1CCN(C(=O)c2ccc(F)cc2)CC1 (stereo not drawn) returned KDM5B inhibitor inactive, SNCA viab count 5.1%, IP6K1 inhibitor 6.8 and SNCA expr inhib -6.0%.
`Cc1ccc(NC(=O)N2CCc3c(c4ccccc4n3C)C2)cc1` gave KDM5B inhibitor 22.4µM*, SNCA viab count 2.8%, IP6K1 inhibitor 4.6 and SNCA expr inhib 37.9%.
For C1=C(c2cc(-c3cccc4cn[nH]c34)cn3cncc23)CCOC1 the results were KDM5B inhibitor 31.6µM*, SNCA viab count -8.6%[87.6 µM], IP6K1 inhibitor 29.0 and SNCA expr inhib inconclusive.
`Cc1ccc(-c2cc3c(=O)n(CCNC(=O)c4cnccn4)ccn3n2)cc1C` gave KDM5B inhibitor 22.4µM*, SNCA viab count 0.3%, IP6K1 inhibitor -0.1 and SNCA expr inhib -4.8%.
`Cc1ccc(C(=O)NCCN2CCCC2)cc1` gave KDM5B inhibitor inactive.
For COc1cc(C(=O)OCC(=O)c2ccc(F)cc2F)cc(Cl)c1O the results were KDM5B inhibitor inactive.
For CCn1cnnc1-c1nn(C)c2c1CN(C(=O)CCn1nc(C)cc1C)CC2 the results were SNCA viab count 12.7%, IP6K1 inhibitor -8.1 and SNCA expr inhib 17.0%.
Screening O=C(Nc1ccc(-c2nnc3n2CCCC3)cc1)c1ccc(F)cc1 returned KDM5B inhibitor inactive, SNCA viab count 8.8%, IP6K1 inhibitor 37.3 and SNCA expr inhib 32.2%.
Cc1nncn1CCN1CCCC(CCC(=O)N(C)C2CCN(C)CC2)C1 (stereo not drawn) was read as KDM5B inhibitor inactive, SNCA viab count 8.3%, IP6K1 inhibitor -6.3 and SNCA expr inhib -22.4%.
CCC1CCCCN1C(=O)CCn1cnc2c1c(=O)n(C)c(=O)n2C (stereo not drawn) was read as KDM5B inhibitor inactive.
`C=CCNC(=O)N[C@H]1CO[C@H]2[C@@H]1OC[C@@H]2Nc1nccc(-c2cccc(F)c2)n1` gave KDM5B inhibitor 39.8µM*, SNCA viab count -9.0%[87.6 µM], IP6K1 inhibitor -6.6 and SNCA expr inhib -17.8%[87.6 µM].
O=C(O)CCCC(=O)N[C@H]1CO[C@H]2[C@@H]1OC[C@@H]2Nc1nccc(-c2ccc(-c3ccccc3)cc2)n1 was read as KDM5B inhibitor 31.6µM*, SNCA viab count 8.8%, IP6K1 inhibitor 7.3 and SNCA expr inhib 19.2%.
`CN1CCC(N2CC[C@H](c3nnc(-c4ccc(Cl)cc4)o3)C2)CC1` gave KDM5B inhibitor inconclusive, SNCA viab count 4.6%[87.6 µM], IP6K1 inhibitor 8.9 and SNCA expr inhib 7.8%[87.6 µM].
Screening CCc1ccc(CNC(=O)c2cc3ccccn3n2)cc1 returned KDM5B inhibitor inconclusive, SNCA viab count 12.2%, IP6K1 inhibitor 3.0 and SNCA expr inhib 138.9%.
Screening Cn1ccc(NC(=O)c2ccc3c(c2)C2(CCN(CC4CC4)C2)CN3Cc2ccccc2)n1 (stereo not drawn) returned KDM5B inhibitor inconclusive, SNCA viab count -2.0%, IP6K1 inhibitor 13.5 and SNCA expr inhib -7.4%.
Screening Cc1cn2nc(C(=O)N3CCSCC3)cc2c(N(C)Cc2ccccc2)n1 returned KDM5B inhibitor inconclusive, SNCA viab count -10.3%, IP6K1 inhibitor 0.0 and SNCA expr inhib 1.8%.
Screening C[S+](=O)([O-])c1ccc(-c2nc(C(=O)NCc3cccnc3)n3ccccc23)cc1 returned KDM5B inhibitor inactive, SNCA viab count 7.2%, IP6K1 inhibitor -5.3 and SNCA expr inhib 19.9%.
For C=CCn1cc2c3c(cccc31)[C@H](CC(C)C)N[C@H](C(=O)NCCC)C2 the results were KDM5B inhibitor inconclusive, SNCA viab count -25.4%[87.6 µM], IP6K1 inhibitor 16.4 and SNCA expr inhib inconclusive.
O=C(NCc1cccs1)c1nc(-c2cccnc2)c2cnccn12 was read as KDM5B inhibitor 25.1µM*, SNCA viab count 5.3%, IP6K1 inhibitor 0.0 and SNCA expr inhib -22.2%.
`O=C(C1Cn2cccc2C(=O)N1Cc1ccccc1)N1CCN(c2ncccn2)CC1` (stereo not drawn) gave KDM5B inhibitor 17.8µM*, SNCA viab count 19.0%, IP6K1 inhibitor 12.0 and SNCA expr inhib 2.2%.
`CCCOCCNC(=O)c1c(C)noc1-c1ccc2c(c1)OCO2` gave KDM5B inhibitor 28.2µM*, SNCA viab count 7.3%, IP6K1 inhibitor 15.6 and SNCA expr inhib 17.9%.
Screening CCCCCCn1c(N2CCOCC2)nc2c1c(=O)[nH]c(=O)n2C returned KDM5B inhibitor inactive.
COCCn1c(C)cc(C(=O)C(=O)Nc2nnc(COc3cc(C)cc(C)c3)s2)c1C was read as KDM5B inhibitor inactive.
CC(C)NC(=O)c1nc(C(C)(C)C)c2ccccn12 was read as KDM5B inhibitor 112µM*, SNCA viab count 7.1%[87.6 µM], IP6K1 inhibitor -9.6 and SNCA expr inhib 2.2%[87.6 µM].
Cn1ccnc1C(O)c1cc2n(n1)CCN(C/C=C/c1ccccc1)C2 (stereo not drawn) was read as KDM5B inhibitor inactive, SNCA viab count -8.5%, IP6K1 inhibitor 7.7 and SNCA expr inhib 2.0%.
CS(=O)(=O)c1ccc(CN2CCC[C@H]2c2nc(-c3ccnc(N4CCC(C(N)=O)CC4)c3)no2)cc1 was read as KDM5B inhibitor 28.2µM*, SNCA viab count 0.7%, IP6K1 inhibitor -3.2 and SNCA expr inhib -5.6%.
Fc1ccc(C2Cn3nnc(-c4nc(-c5ccccc5)no4)c3CO2)cc1 (stereo not drawn) was read as KDM5B inhibitor inactive, SNCA viab count 16.3%, IP6K1 inhibitor 0.0 and SNCA expr inhib 0.8%.
For CC(NC/C=C/c1ccccc1)c1ccccc1 (stereo not drawn) the results were KDM5B inhibitor inactive.
For CC(C)Oc1cccc(-c2cccc(COc3cnc4c(ccn4CC(=O)O)c3)c2)c1 the results were KDM5B inhibitor inconclusive, SNCA viab count -4.2%[87.6 µM], IP6K1 inhibitor -7.9 and SNCA expr inhib 3.0%[87.6 µM].
Screening Cc1cc(CN(C)c2ccc(-c3nc(COc4ccccc4)no3)cn2)on1 returned KDM5B inhibitor 35.5µM*, SNCA viab count 0.4%, IP6K1 inhibitor 16.8 and SNCA expr inhib 156.2%.
`N#Cc1cccc(-c2cn3c(n2)N(C(=O)Cc2cccs2)CCC3)c1` gave KDM5B inhibitor 25.1µM*, SNCA viab count 3.3%, IP6K1 inhibitor 11.4 and SNCA expr inhib -20.6%.
`C[C@@H](NC(=O)c1cccn1C)c1onc(-c2cccnc2)c1C(=O)O` gave KDM5B inhibitor inactive, SNCA viab count 9.1%[87.6 µM], IP6K1 inhibitor 0.1 and SNCA expr inhib 10.1%[87.6 µM].
`OC[C@@H]1O[C@H](CN(Cc2cccc(Cl)c2)Cc2cccc(Cl)c2)[C@H](N2CCN(c3ccccn3)CC2)[C@@H]1O` gave KDM5B inhibitor 25.1µM*, SNCA viab count -11.7%, IP6K1 inhibitor 18.2 and SNCA expr inhib -1.8%.
